A selection: hits, their analogues and other compounds. The true share with any hit is near 21%.
Pf growth 96h: Primary qHTS for delayed death inhibitors of the malarial parasite plastid, 96 hour incubation | P. falciparum luciferase reporter growth, 96 h | Potency, µM (titrated, usually from 28.7 µM), for the others: top-dose activity change, negative = inhibition, usual class: inhibitors | 6.9% of 320,000 active | AID 504834, 2011; active = well fitted inhibition curve with a large enough effect; inconclusive = small, poorly fitted or top-dose-only effect, or another doubt; inactive = no such curve, though single readings can be large or run the other way; note: potency is the fitted concentration of half-maximal effect; % is set by controls: 0 for no effect and ±100 for the full control effect
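Cell-based qHTS: luciferase-tagged P. falciparum in erythrocytes (2% hematocrit, 0.05% parasitemia final) incubated with compounds for 96 hours, 37 C, 5% CO2; luciferase detection reagent then added and luminescence measured.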
NS1 inh: qHTS Assay for Inhibitors of Influenza NS1 Protein Function; Potency, µM (top dose mostly 46.1 µM), for the others: at the highest dose activity, positive = more growth; 0.4% of 270,000 active; note: potency is the fitted concentration of half-maximal effect; actives are rising curves; nearly all actives have a fitted effect of over 50% in size
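Growth recovery, yeast-based: influenza A NS1 expressed in S. cerevisiae causes slow growth, and suppressors are detected by OD600. The parent strain without NS1 is used as positive control.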
SARS PLP yeast: qHTS of Yeast-based Assay for SARS-CoV PLP; 0.19% of 330,000 active; S. cerevisiae expressing SARS-CoV PLpro, growth rescue; Potency, µM (series often up to 32.9 µM), for inactives: at the top dose activity, positive = growth rescue, most hits filed as activators; note: potency is the fitted concentration of half-maximal effect; 0% is about no effect; nearly all actives have a fitted effect of over 55% in size
Cycloheximide cs: Cycloheximide Counterscreen for Small Molecule Inhibitors of Shiga Toxin | cell reporter, cycloheximide protein synthesis inhibition counterscreen | max response, % | 12% of 300,000 active | AID 2314, 2010; in the data active = max response mostly above about 13%, no sharp cut-off; inactive = mostly below about 14%; note: read at 38.3 µM for the half of the compounds with a filed dose; 0% is about no effect
Pf growth 48h: Primary qHTS for delayed death inhibitors of the malarial parasite plastid, 48 hour incubation | AID 504832, 2011 | P. falciparum luciferase growth in erythrocytes, 48 h | Potency, µM (doses to about 28.7 µM), without a hit: at the top dose activity change, negative = inhibition, usual class: inhibitors | 5.9% of 310,000 active; active = well fitted inhibition curve with a large enough effect; inconclusive = small, poorly fitted or top-dose-only effect, or another doubt; inactive = no such curve, though single readings can be large or run the other way; note: potency is the fitted concentration of half-maximal effect; % is set by controls: 0 for no effect and ±100 for the full control effect
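Cell-based growth assay: transgenic P. falciparum expressing firefly luciferase, cultured in red cells within RPMI 1640 containing 0.5% w/v Albumax, 24 mM bicarbonate and gentamycin. A drop in luciferase activity indicates inhibition.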
Shiga inhibitor: A qHTS for Small Molecule Inhibitors of Shiga Toxin; Vero cells, Shiga toxin protein synthesis inhibition reporter; inhibition, % at 38.7 µM; 9.2% of 290,000 active; in the data active = inhibition mostly above about 28%, no sharp cut-off; inactive = mostly below about 43%; note: 0% is about no effect
An asterisk follows results filed as active; ? = inconclusive; . = not tested or not shown. Unless noted, calls come from the whole dose curve.

SMILES | Pf growth 96h | NS1 inh | SARS PLP yeast | Cycloheximide cs | Pf growth 48h | Shiga inhibitor
O=C(Nc1ccc(Br)cc1)c1cc(-c2cccs2)on1 | -4.6% | -3.7% | 2.5% | 22.2* | 111.9% | 114.4*
O=C(CCCc1ccccc1)Nc1cccnc1Cl | 40.9% | 0.7% | -0.5% | 9.9 | -5.5% | 73.8
O=C(Nc1ccccn1)Nc1cccs1 | ? | -68.7% | 4.7% | 36.3* | . | 38.0*
NNC(=O)c1cc(NS(=O)(=O)c2cccs2)cc(NS(=O)(=O)c2cccs2)c1 | . | . | 2.7% | . | . | .
O=C(COC(=O)c1cc(S(=O)(=O)N2CCOCC2)cs1)c1ccccc1 | 9.28µM* | -1.7% | -1.2% | 6.9 | 18.8% | -0.1
CC(C)(C)C(=O)Nc1nc2cc3c(cc2s1)OCO3 | 170.2% | 2.6% | 1.3% | 37.0* | 134.7% | 70.6*
O=C(Nc1ccc(Oc2ccccc2)nc1)C1CCCCN1Cc1cccc(O)c1 (stereo unspecified) | 5.86µM* | -2.1% | -6.4% | -3.3 | ? | 3.6
CCOC(=O)c1cnc2ccc(OCC)cc2c1NCCN1CCOCC1 | ? | 3.2% | 0.6% | -0.9 | ? | -4.4
O=C(Nc1ccccc1Cl)C1CCCN(S(=O)(=O)c2ccc(-n3cnnn3)cc2)C1 (stereo unspecified) | 4.3% | 13.3% | 0.6% | -3.7 | -18.1% | -4.1
Oc1c(N=Nc2ccccn2)ccc2ccccc12 | 8.28µM* | -176.8% | -32.4% | 35.9* | ? | 78.6*
Cc1ccc(OCCCn2c(CO)nc3ccccc32)cc1 | 6.8% | -22.2% | 1.2% | 18.4* | 64.8% | 67.0*
CC(Sc1cccc[n+]1[O-])C(=O)Nc1cccc([N+](=O)[O-])c1 (stereo unspecified) | 20.0% | . | 1.4% | 16.3* | 12.9% | 19.4
COc1ccc(C(=O)NC2CCc3ccccc32)cc1OC1CCN(C(C)C)CC1 (stereo unspecified) | ? | -1.5% | -3.0% | 14.2* | ? | 46.7*
COc1ccccc1CCN1CCCC(CN(C)CC(C)(C)CO)C1 (stereo unspecified) | 11.7µM* | -6.3% | -2.6% | -2.6 | 2.0% | .
Clc1ccc(OCc2nc(-c3ccncc3)no2)c(Cl)c1 | 10.4µM* | -62.6% | -22.5% | 63.6* | -58.1% | 122.0*
C/C(CC(=O)Nc1ccccn1)=N\NC(=O)C(=O)Nc1ccccc1C | 1.85µM* | 3.9% | -1.3% | 0.7 | -4.4% | -19.7
COc1ccc(N2CCN(C(=O)C3CCC(Cn4c(=S)[nH]c5ccccc5c4=O)CC3)CC2)cc1 (stereo unspecified) | 14.6% | -21.2% | -3.9% | 0.4 | ? | -9.1
COc1cc(Cl)c(C)cc1NC(=O)COc1ccc(C)nc1[N+](=O)[O-] | -3.7% | . | -2.9% | . | 35.9% | .
O=C(O)c1ccc(COc2ccc3ccccc3c2/C=C2/NC(=O)N(Cc3ccc(F)cc3)C2=O)cc1 | 31.8% | 13.7% | 1.1% | 6.5 | 8.28µM* | 1.7
CSC(=NC#N)N1CCN(c2ccc(Cl)cc2)CC1 | 30.7% | -29.7% | -24.2% | 27.8* | 8.7% | 47.3*
Cn1nc(C(=O)OCC(=O)c2ccc(Cl)cc2)c2ccccc2c1=O | . | . | 3.4% | . | . | .
Cc1cc(C(=O)OCC(=O)N(C)C2CCS(=O)(=O)C2)c(C)n1-c1ccccc1 (stereo unspecified) | -9.5% | 1.5% | 4.9% | -2.3 | ? | 17.1
CSc1ccccc1NC(=O)N1CCCC(C(=O)c2ccc3c(c2)OCO3)C1 (stereo unspecified) | ? | -5.0% | -1.1% | -1.6 | -1.4% | -4.4
COc1ccc2c(c1OC)C(=O)N1c3ccccc3N=C(c3ccc([N+](=O)[O-])cc3)CC21 (stereo unspecified) | -0.5% | ? | 4.1% | 3.7 | 2.62µM* | 8.4
CCn1c(SCC(=O)OC)nc2cc(S(=O)(=O)N3CCOCC3)ccc21 | -10.0% | . | . | . | -13.8% | .
SMILES | Pf growth 96h | NS1 inh | SARS PLP yeast | Cycloheximide cs | Pf growth 48h | Shiga inhibitor
CC1CCCN(CCCNC(=O)c2cn(C)c3ccc(S(=O)(=O)N(C)C4CCCCC4)cc3c2=O)C1 (stereo unspecified) | 20.7% | 5.4% | -1.0% | -2.1 | 13.1µM* | -1.4
COc1cc(/C=C/C(=O)c2ccc(O)cc2O)ccc1O | . | . | . | 31.9* | . | 67.8*
CCOc1nc(NC2CCCC2)nc(N2CCC(C)CC2)n1 | ? | -1.1% | 4.9% | -2.3 | ? | .
CC(=O)N1N=C(N)SC1(C)C | 37.8% | . | 2.9% | 5.0 | 3.2% | 17.4
O=C(O)[C@H](CC(=O)N1C[C@H]2CCCC[C@H]2C1)Cc1ccccc1 | 5.8% | . | . | . | -10.7% | .
CCN(CC)S(=O)(=O)c1ccc(N2CCOCC2)c(NCC(=O)Nc2ccc(F)cc2)c1 | -16.5% | . | 0.3% | 11.7 | ? | 4.4
COCCNC(=O)/C(C#N)=C/c1c(N2CCN(C)CC2)nc2ccccn2c1=O | 30.9% | 1.1% | 1.8% | -3.3 | 17.7% | -2.1
Cc1cccc2c(=O)c(C(=O)NCCc3ccccc3)c[nH]c12 | 4.65µM* | 6.2% | 3.4% | 15.0 | 20.8% | .
O=S(=O)(Nc1ccc2c(c1)OCCO2)c1c(F)cccc1F | 9.4% | -0.2% | 1.2% | -2.4 | 9.9% | -3.0
O=C(CN1C(=O)C2(OCCO2)c2ccccc21)c1ccc(Br)cc1 | . | -31.8% | -17.5% | -1.6 | ? | -20.5
CS(=O)(=O)N1CCC(Oc2ccccc2C(=O)NC2CCCCCC2)CC1 | 11.2% | 1.0% | -1.5% | 16.9* | -34.7% | 12.8
COc1ccc(NC(=O)CN(C)C(=O)c2cc(S(=O)(=O)N(C)C)ccc2N2CCCC2)cc1 | 8.9% | . | . | . | -8.2% | .
O=C(NCCNc1ccccc1[N+](=O)[O-])c1cc(F)c(F)cc1Cl | 30.1% | 0.9% | -0.2% | 50.0* | 35.7% | 153.9*
CCCCNC(=O)[C@@](CC)(ONc1ccccc1C(F)(F)F)c1cccc2ccccc12 | ? | . | -2.9% | . | 8.28µM* | .
COc1ccccc1OCc1ccc(C(=O)OCC2CCCO2)o1 (stereo unspecified) | 52.8% | -9.1% | -1.8% | 41.0* | 48.0% | 23.2
O=C(N/N=C/c1ccc([N+](=O)[O-])o1)C(O)c1ccccc1 (stereo unspecified) | ? | -0.3% | 0.1% | 1.8 | ? | 11.7
COc1cc2nc(NCCCN3CCN(C)CC3)n3nc(-c4ccccc4)nc3c2cc1OC | . | -2.9% | 6.9% | 6.4 | . | -3.2
Cc1csc(=O)n1CCC(=O)OCC(=O)Nc1ccc(F)c(F)c1F | 6.5% | . | 9.8% | . | 1.5% | .
O=C(CSc1nnnn1C1CCCCC1)NCCc1ccccc1 | . | -61.4% | 4.6% | 62.3* | 44.1% | 42.4*
CCOC(=O)C1CCCN(C(=O)c2cnn3c(C(F)F)cc(-c4ccc(C)cc4)nc23)C1 (stereo unspecified) | . | -13.0% | -20.7% | -0.4 | 4.65µM* | -13.3
